Values without a mark were called inactive. How the calls were made is not given here.
What follows are compounds tested on Aerobactin synthetase IucA (Klebsiella pneumoniae hvKP1) (assay: IucA enzyme inhibition, primary screen, biochemical, Spectrum library (AID 1346200;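 further: 100% = wells without compound and 0% = wells lacking enzyme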)). Details: malachite green pyrophosphate, A620, at 8 µM, hits give low values.

Going from `O=C1O[C@H](C(O)CO)C(O)=C1O` (stereo partly drawn) to `Cc1cc(O)c2c(c1)C(=O)c1cccc(O)c1C2=O`, the activity remaining rises from 92.2% to 107%.

First: O=c1ccc2ccccc2o1
Second: Cc1cc(=O)n(-c2ccccc2)n1C
The activity remaining of the first is higher: 124% for the first, 110% for the second.

Compared with `CCCCCCc1ccc(O)cc1O`, `CC(NCCc1ccc(O)cc1)C(O)c1ccc(O)cc1` (stereo not drawn) is lower in activity remaining: 124% for the first, 115% for the second.

Compared with `CC(=O)c1ccc[nH]1`, `COC(=O)C(C)c1ccc(C(=O)c2cccs2)cc1` (stereo not drawn) is higher in activity remaining: 98.2% for the first, 103% for the second.

Compared with `CCn1cc(C(=O)O)c(=O)c2cnc(N3CCNCC3)nc21`, `COc1c(N2CCNC(C)C2)c(F)cc2c(=O)c(C(=O)O)cn(C3CC3)c12` (stereo not drawn) is higher in activity remaining: 101% for the first, 123% for the second.

Going from `CN(C)CCOC(c1ccccc1)c1ccccc1` (tested in a mixture with another compound) to `C=CCc1ccc(OC(=O)c2ccccc2)c(OC)c1`, the activity remaining falls from 117% to 95.9%.

First: CCOC(=O)c1c(C)cc(OC)cc1O
Second: COc1ccc(-c2coc3cc(O)cc(O)c3c2=O)cc1
The activity remaining of the first is higher: 110% for the first, 98.7% for the second.

Going from `CCC(C)(C)C(=O)O[C@H]1C[C@@H](C)C=C2C=C[C@H](C)[C@H](CC[C@@H]3C[C@@H](O)CC(=O)O3)[C@H]21` to `C=C1C(=O)OC2CC1C(OC(C)=O)C/C(C)=C/CC/C(C)=C/CC[C@]2(C)O` (stereo partly drawn), the activity remaining rises from 106% to 123%.

Compared with `COc1ccccc1-c1coc2cc(OC)c(OC)c(OC)c2c1=O`, `COc1ccc(-c2coc3cc(OC(C)=O)cc(OC(C)=O)c3c2=O)cc1` is lower in activity remaining: 116% for the first, 92.5% for the second.

Compared with `CO[C@H]1[C@@H](O)[C@@H](C)O[C@H](O[C@H]2CCC3(C)C4CCC5(C)[C@@H](C6=CC(=O)OC6)CC[C@]5(O)[C@@H]4CC[C@]3(O)C2)[C@@H]1O` (stereo partly drawn), `CC(=O)O[C@@H]1CC2C(C)(C)C=CC(=O)[C@]2(C)C2CC[C@@]3(C)[C@H](c4ccoc4)OC(=O)C4OC43[C@@]21C` (stereo partly drawn) is higher in activity remaining: 113% for the first, 119% for the second.

Going from `O=S(=O)(O)CCS` to `CCCc1cc(=O)[nH]c(=S)[nH]1`, the activity remaining rises from 118% to 120%.

Compared with `CN[C@@H]1[C@H](OC2[C@H](O[C@H]3[C@H](O)[C@@H](O)[C@H](N=C(N)N)[C@@H](O)[C@@H]3N=C(N)N)O[C@@H](C)[C@]2(O)C=O)O[C@@H](CO)[C@H](O)[C@H]1O` (stereo partly drawn), `COc1ccc([C@@H]2CC(=O)c3c(O)cc(O[C@@H]4O[C@H](CO[C@H]5O[C@@H](C)[C@H](O)[C@@H](O)[C@H]5O)[C@@H](O)[C@H](O)[C@H]4O)cc3O2)cc1O` is lower in activity remaining: 108% for the first, 102% for the second.

Compared with `C1CNCCN1`, `COc1ccc2c(c1)CCC1C2CC[C@@]2(C)C1CC[C@@H]2O` (stereo partly drawn) is lower in activity remaining: 120% for the first, 111% for the second.

First: COc1ccc2c(c1)OCC(Cc1ccc(OC)c(O)c1)C2=O (stereo not drawn)
Second: CN(N=O)C(=O)N[C@@H]1[C@@H](O)[C@H](O)[C@@H](CO)O[C@@H]1O
The activity remaining of the first is higher: 115% for the first, 112% for the second.

Reference: PubChem BioAssay
